According to paper PMC5540273 (PLoS ONE, 2017):

Each compound was assayed on WNK1. Conditions: concentration: 1 μM,replicates: in singlicate; n = 1.
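Note: KINOMEscan kinase panel screen.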

Compound	%Inh [%]
Cc1n[nH]c2cc(Nc3ccnc(Nc4cccc(CN5CCOCC5)c4)n3)ccc12 [GW682569]	8
Cn1ccc2ncnc(Oc3ccc(NC(=O)Nc4ccnc(C(F)(F)F)c4)c(Cl)c3)c21	0
COC(=O)c1cccc(NC(=O)NC2CCN(c3ccnc(NCc4ccc(F)cc4)n3)CC2)c1 [GSK1379860]	10
CCn1c(-c2nonc2N)nc2cncc(Br)c21 [SB-738004]	0
C[C@@H]1CCN(C(=O)N2CCCC2)C[C@@H]1N(C)c1ncnc2[nH]ccc12	6
O=C(NOCC1CC1)c1cc(Br)c(F)c(F)c1Nc1ccc(I)cc1Cl	0
C[C@@H](Oc1cc(-n2cnc3cc(-c4cnn(C)c4)ccc32)sc1C(N)=O)c1ccccc1Cl [GSK580432]	62
CN(c1ccc2c(c1)nc(NCc1ccc(F)cc1)n2C)c1ccnc(Nc2ccc(CS(C)(=O)=O)cc2)n1.Cl [GW813244]	17
NC(=O)Nc1sc(-c2ccc(F)cc2)cc1C(N)=O [GW789449]	0
O=C(Nc1n[nH]c2cc(-c3ccco3)ccc12)C1CC1 [SB-737447]	0
CCn1c(-c2nonc2N)nc2cncc(CNC3CCNCC3)c21.Cl [SB-747651]	14
C[C@@H]1CNc2c(sc3ccc4nc(-c5ccc(O)cc5)ccc4c23)C(=O)N1	0
O=C(Nc1ccc(Oc2ccc3nc(NC(=O)C4CC4)cn3n2)c(F)c1)c1cccn(-c2ccccc2)c1=O	0
CS(=O)(=O)c1cccc(CNc2nc(Nc3ccc4c(c3)[C@@H]3C[C@@H]4CNC3=O)ncc2C(F)(F)F)c1	0
COc1cccc(OC)c1C(=O)Nc1cccc(-c2nn3ccccc3c2-c2ccnc(Nc3cccc(F)c3)n2)c1 [GSK361065]	0
OCCn1cc(-c2cnc3nnn(Cc4ccc5ncccc5c4)c3n2)cn1	0
CC(=O)Nc1ccc(-c2cc3ncnc(SCC(=O)O)c3s2)cc1	2
CCN1CCN(CCCC(=O)Nc2n[nH]c3nc(-c4ccc(O)cc4)c(Br)cc23)CC1 [SB-731579]	0
O=C(Nc1cccc(Oc2ccc3nccn3n2)c1)Nc1cccc(C(F)(F)F)c1	0

Compound	%Inh [%]
Nc1nccc(-c2ccc3c(N)n[nH]c3c2)n1 [GSK1034945]	6
COc1cc2c(Nc3ccc(NC(=O)c4ccccc4)cc3)ncnc2cc1OCCCN1CCOCC1 [GSK301329]	1
COC(=O)c1cccc(NC(=O)NC2CCN(c3ccnc(Nc4cc(OC)c(OC)c(OC)c4)n3)C2)c1 (stereo not shown) [GSK1379767]	0
COC(=O)Nc1nc2cc(Oc3ccc(NC(=O)Nc4cc(C(F)(F)F)ccc4Cl)cc3)ccc2[nH]1.Cl [GW697465]	8
COc1cc2ncn(-c3cc(OCC4CCCCC4)c(C(N)=O)s3)c2cc1OC [GSK204559]	0
CCCC(=O)Nc1n[nH]c2ncccc12 [SB-601436]	0
Cl.c1ccc(Oc2ccc(Nc3ccnc4cc(-c5ccc(CN6CCNCC6)o5)ccc34)cc2)nc1 [GW567142]	0
C[C@@H]1CNc2c(sc3ccc4nc(-c5ccncc5)ccc4c23)C(=O)N1	0
CCOC(=O)N1CCC(n2cnc(-c3ccc(F)cc3)c2-c2ccnc(N)n2)CC1 [SB-219952]	28
CC(=O)Nc1nc2cnc(Nc3cc(NC(=O)c4cccc(CC(C)(C)C#N)c4)ccc3C)nc2s1	0
Cn1ccc2ncnc(Oc3ccc(NC(=O)Nc4cnn(C(C)(C)C)c4)c(Cl)c3)c21	62
Cc1ccc(CC(=O)N2CCc3cc(-c4cn(C)c5ncnc(N)c45)ccc32)cc1 [GSK2634758]	12
N#Cc1cccc(C(=O)NC2CCN(c3ccnc(Nc4ccc(F)cc4)n3)C2)c1 (stereo not shown) [GSK1379708]	0
Cl.Nc1n[nH]c2cc(-c3ccccn3)ccc12 [GSK2189892]	0
Cc1nnc(-c2ccc3occ(-c4ccc(S(C)=O)cc4)c3n2)o1 (stereo not shown)	0
NC(=O)c1ccc(-c2cc3ncnc(SCC(=O)O)c3s2)cc1	0
Cc1cccc2c(-c3ccncc3)c(-c3ccc(F)cc3)nn12.Cl [GW461487]	0
CC(=O)c1c(-c2ccncc2)[nH]c(-c2ccncc2)c1C [GW493036]	14
